Drawing on PubChem BioAssay (NCATS), this text covers Potency for 23 compounds.

Inconclusive results are not listed. Entries that show only a call come without a potency. The source made the active and inactive calls. The call rests on the fitted dose curve; in most records, active means well fitted inhibition curve with a large enough effect; inconclusive means small, poorly fitted or top-dose-only effect; inactive means flat fitted curve, though single readings scatter.

This assay has as its system Zika virus NS2B-NS3 protease. Nature of the assay: Primary screen GU AMC qHTS for Zika virus inhibitors (AID 1347154). Further: nearly all actives have a fitted effect of over 70% in size. To be noted: Zika NS2B-NS3 unlinked protease, AMC fluorogenic substrate; series mostly up to 54.1 µM. The essentials:
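Unlinked Zika NS2B hydrophilic domain–NS3 protease complex at 25 nM in 10 mM Tris-HCl pH 8.0, 0.01% Tween 20, with an AMC peptide substrate. Fluorescence change (340/450 nm) over 15 min at room temperature, normalized to controls, fitted to 4-parameter Hill.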
On the technique in general: qHTS replaces the single test concentration by a dilution series.
Take `Cc1cnc(NS(=O)(=O)c2ccc(N)cc2)nc1`: the Potency entry is “inactive”.
Turning to `CC(NN)c1ccccc1` (stereo not drawn), the Potency result was “inactive”.
Regarding `CNC(=O)c1cnn(-c2nc(N)c3ncn([C@@H]4O[C@H](CO)[C@@H](O)[C@H]4O)c3n2)c1`, the Potency result was “inactive”.
The value for `O=C(c1ccccc1)c1ccccc1` was “inactive”; that for `COCCc1ccccn1` was “inactive”; that for `N#Cc1cc(NC(=O)C(=O)O)c(Cl)c(NC(=O)C(=O)O)c1` was “inactive”.
Turning to `C[C@@H]1CCC[C@H](C)N1CCCC(O)(c1ccccc1)c1ccccn1` (stereo partly drawn), the Potency result is “inactive”.
As for `CC1(C)OC(=O)Nc2ccc(Br)cc21`, the entry is “inactive”; as for `CN1CC(=O)N2[C@H](c3ccc4c(c3)OCO4)c3[nH]c4ccccc4c3C[C@@H]2C1=O`, “inactive”.
The value for `COc1ccc2c(c1)CCCC2=O` was “inactive”; that for `CCCCCCCCCCCCCCCC[n+]1ccccc1` was “inactive”; that for `CCCCC(CC)COC(=O)c1ccccc1C(=O)O` (stereo not drawn) was “inactive”.
The value for `CCCCCOc1ccccc1/C(=C\SC)n1ccnc1` was “inactive”.
For the compound `C/C=C(/C(=C/C)c1ccc(OC(C)=O)cc1)c1ccc(OC(C)=O)cc1`, the Potency result is “inactive”.
The value for `O=C(CCCl)NCCc1ccccc1` was “inactive”; that for `OCc1cccnc1` was “inactive”; that for `O=C1Cc2cc(Cl)ccc2N1` was “inactive”.
`CN(C)CCOC1=Cc2ccccc2Sc2ccc(Cl)cc21`: the Potency result is “inactive”.
As for `NC(=O)NC1N=C([O][Al])NC1=O` (stereo not drawn), the entry is “inactive”.
As for `CCCCCCCCCCCCCCCCCCN(C)C`, the entry is “inactive”.
As for `Clc1ccc2c(c1)Nc1ccccc1S2`, the entry is “inactive”.
For `CC(C)(C)C(=O)OCOC(=O)C1N2C(=O)CC2S(=O)(=O)C1(C)C` (stereo not drawn), the Potency result was “inactive”.
As for `CN1CCC(Nc2ncc3ncnc(Nc4ccc(F)c(Cl)c4)c3n2)CC1`, the entry is “inactive”.
